# Legend:
# Experiment in all cases: DAPPL (digital affinity profiling via proximity ligation, sequencing); 10 mM Tris-HCl pH 7.5, 50 mM NaCl, 1 mM DTT, 4% glycerol, room temperature, 30 min; GST-TFs on glutathione beads, 16-mer random dsDNA library, 0.1% formaldehyde crosslink after washing; high values mean tight binding
# FEV = biological target: T1, FEV (Homo sapiens, UniProt Q99581 1-238); settings: protein: recombinant; tags: N-terminal GST; dsDNA, one strand shown
# T1 sequence: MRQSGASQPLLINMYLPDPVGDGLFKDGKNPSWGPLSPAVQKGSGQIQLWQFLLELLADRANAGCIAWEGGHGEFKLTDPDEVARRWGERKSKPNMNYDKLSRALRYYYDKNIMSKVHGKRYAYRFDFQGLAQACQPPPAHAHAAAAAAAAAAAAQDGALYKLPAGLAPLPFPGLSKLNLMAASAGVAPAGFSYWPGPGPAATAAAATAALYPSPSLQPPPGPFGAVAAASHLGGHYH
# Method in brief: (§1)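 Pools of DNA-barcoded human transcription factors, expressed in yeast as GST fusions on glutathione beads and combined with a tag-only sample, were incubated with 200 nmole of a 16-mer random double-stranded DNA library. Incubation took 30 min at room temperature in Tris/NaCl/DTT/glycerol buffer and was followed by washing, 0.1% formaldehyde crosslinking, proximity ligation (BsaI/T4 ligase, 1 h, 37 °C), PCR amplification and sequencing on an Illumina NextSeq500. Binding signal is the ratio of a hexamer's read frequency for a factor to its frequency for the tag-only sample.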
# ETV5 = ETV5 (Homo sapiens, UniProt P41161 1-510); settings: protein: recombinant; tags: N-terminal GST; dsDNA, one strand shown
# ETV5, sequence (P41161 whole entry): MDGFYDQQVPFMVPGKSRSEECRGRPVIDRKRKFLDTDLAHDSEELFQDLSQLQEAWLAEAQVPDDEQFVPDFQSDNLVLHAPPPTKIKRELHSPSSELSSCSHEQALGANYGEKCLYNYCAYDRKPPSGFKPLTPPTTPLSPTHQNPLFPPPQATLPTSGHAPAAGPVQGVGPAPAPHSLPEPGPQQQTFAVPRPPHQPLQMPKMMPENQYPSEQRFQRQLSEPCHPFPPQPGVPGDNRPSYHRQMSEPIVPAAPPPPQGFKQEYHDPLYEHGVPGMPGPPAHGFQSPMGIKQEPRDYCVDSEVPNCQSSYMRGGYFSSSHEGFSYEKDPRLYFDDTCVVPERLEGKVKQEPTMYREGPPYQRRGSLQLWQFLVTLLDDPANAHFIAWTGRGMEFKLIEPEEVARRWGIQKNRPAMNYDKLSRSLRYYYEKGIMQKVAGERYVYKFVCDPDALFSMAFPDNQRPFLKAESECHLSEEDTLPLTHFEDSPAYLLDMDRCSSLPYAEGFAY
# Method in brief: as §1
# HSF1 = HSF1 (Homo sapiens, UniProt Q00613 1-529); settings: protein: recombinant; tags: N-terminal GST; chain copies: 3; dsDNA, one strand shown
# HSF1, sequence (Q00613 whole entry): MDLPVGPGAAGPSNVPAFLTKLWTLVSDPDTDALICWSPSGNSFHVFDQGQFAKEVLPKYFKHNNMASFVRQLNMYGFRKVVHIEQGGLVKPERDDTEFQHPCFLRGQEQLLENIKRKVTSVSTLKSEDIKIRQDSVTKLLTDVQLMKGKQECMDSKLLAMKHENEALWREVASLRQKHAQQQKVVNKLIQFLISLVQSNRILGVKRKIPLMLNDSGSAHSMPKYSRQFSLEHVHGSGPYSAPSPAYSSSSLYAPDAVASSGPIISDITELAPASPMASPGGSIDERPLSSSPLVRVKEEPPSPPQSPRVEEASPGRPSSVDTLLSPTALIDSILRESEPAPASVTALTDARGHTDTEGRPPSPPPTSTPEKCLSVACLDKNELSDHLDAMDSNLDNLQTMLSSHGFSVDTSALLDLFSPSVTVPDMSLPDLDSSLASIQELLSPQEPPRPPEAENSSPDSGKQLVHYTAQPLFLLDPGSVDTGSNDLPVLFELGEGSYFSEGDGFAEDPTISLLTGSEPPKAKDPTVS
# Method in brief: as §1
# SPIC = biological target: T2, SPIC (Homo sapiens, UniProt Q8N5J4 1-248); settings: protein: recombinant; tags: N-terminal GST; dsDNA, one strand shown
# T2 sequence: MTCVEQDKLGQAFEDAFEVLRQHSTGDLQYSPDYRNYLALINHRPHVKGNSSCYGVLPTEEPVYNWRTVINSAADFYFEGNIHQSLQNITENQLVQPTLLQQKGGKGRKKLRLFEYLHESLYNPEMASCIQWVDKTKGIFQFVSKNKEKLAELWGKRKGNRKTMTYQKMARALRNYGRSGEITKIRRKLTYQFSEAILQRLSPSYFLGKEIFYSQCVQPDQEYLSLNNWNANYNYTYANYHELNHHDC
# Method in brief: as §1
# ELF4 = ELF4 (Homo sapiens, UniProt Q99607 1-663); settings: protein: recombinant; tags: N-terminal GST; dsDNA, one strand shown
# ELF4, sequence (Q99607 whole entry): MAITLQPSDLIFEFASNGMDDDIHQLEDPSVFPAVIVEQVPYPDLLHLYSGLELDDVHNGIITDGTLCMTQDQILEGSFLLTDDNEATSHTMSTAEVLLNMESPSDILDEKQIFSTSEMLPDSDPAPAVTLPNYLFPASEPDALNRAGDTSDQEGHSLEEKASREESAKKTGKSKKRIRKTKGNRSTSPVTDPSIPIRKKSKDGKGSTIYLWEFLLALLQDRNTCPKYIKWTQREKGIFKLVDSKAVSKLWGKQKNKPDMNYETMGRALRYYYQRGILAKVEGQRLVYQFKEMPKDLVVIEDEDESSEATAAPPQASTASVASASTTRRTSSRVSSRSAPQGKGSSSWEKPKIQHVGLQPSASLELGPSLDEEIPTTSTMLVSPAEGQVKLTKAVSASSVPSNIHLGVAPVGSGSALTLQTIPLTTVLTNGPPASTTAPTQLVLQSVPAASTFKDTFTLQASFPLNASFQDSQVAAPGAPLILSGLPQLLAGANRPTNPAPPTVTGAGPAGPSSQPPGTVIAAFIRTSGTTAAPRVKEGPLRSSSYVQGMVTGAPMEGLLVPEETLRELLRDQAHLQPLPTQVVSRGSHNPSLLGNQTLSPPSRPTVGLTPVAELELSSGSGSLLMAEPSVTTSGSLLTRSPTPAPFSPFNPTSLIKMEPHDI
# Method in brief: as §1
# ELK4 = biological target: T3, ELK4 (Homo sapiens, UniProt P28324-2 1-405); settings: protein: recombinant; tags: N-terminal GST; dsDNA, one strand shown
# T3 sequence: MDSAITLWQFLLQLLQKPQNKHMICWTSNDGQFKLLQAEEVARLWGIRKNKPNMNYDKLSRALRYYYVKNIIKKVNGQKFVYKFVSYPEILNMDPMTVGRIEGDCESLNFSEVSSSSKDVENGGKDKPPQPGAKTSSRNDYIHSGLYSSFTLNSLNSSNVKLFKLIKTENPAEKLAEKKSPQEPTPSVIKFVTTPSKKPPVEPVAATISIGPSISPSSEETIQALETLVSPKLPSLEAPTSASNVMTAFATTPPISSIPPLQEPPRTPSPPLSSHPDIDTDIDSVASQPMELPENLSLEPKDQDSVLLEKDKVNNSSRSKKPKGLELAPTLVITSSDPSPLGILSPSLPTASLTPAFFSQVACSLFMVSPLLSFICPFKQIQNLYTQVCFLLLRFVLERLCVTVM
# Method in brief: as §1
# ETV2 = biological target: T4, ETV2 (Homo sapiens, UniProt O00321 1-342); settings: protein: recombinant; tags: N-terminal GST; dsDNA, one strand shown
# T4 sequence: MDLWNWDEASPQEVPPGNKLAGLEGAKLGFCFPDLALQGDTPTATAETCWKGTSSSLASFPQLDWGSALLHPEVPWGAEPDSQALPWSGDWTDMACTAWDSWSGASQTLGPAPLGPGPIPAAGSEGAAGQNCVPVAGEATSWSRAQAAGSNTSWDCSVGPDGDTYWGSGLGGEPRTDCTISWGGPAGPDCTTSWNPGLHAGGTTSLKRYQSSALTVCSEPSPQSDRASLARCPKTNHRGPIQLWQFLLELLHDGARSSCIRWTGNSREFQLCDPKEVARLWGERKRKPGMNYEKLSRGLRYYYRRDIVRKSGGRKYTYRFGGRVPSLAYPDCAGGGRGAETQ
# Method in brief: as §1
# ELF3 = biological target: T5, ELF3 (Homo sapiens, UniProt P78545 1-371); settings: protein: recombinant; tags: N-terminal GST; dsDNA, one strand shown
# T5 sequence: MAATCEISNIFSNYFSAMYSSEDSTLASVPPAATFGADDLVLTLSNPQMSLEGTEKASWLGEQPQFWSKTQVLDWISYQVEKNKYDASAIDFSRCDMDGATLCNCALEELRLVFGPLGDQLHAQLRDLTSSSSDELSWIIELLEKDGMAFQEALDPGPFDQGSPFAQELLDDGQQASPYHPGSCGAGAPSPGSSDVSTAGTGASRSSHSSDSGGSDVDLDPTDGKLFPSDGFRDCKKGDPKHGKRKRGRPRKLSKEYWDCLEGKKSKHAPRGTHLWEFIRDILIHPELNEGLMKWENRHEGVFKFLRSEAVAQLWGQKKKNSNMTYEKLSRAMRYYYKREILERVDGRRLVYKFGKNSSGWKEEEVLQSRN
# Method in brief: as §1
# CRX = CRX (Homo sapiens, UniProt O43186 1-299); settings: protein: recombinant; tags: N-terminal GST; dsDNA, one strand shown
# CRX, sequence (O43186 whole entry): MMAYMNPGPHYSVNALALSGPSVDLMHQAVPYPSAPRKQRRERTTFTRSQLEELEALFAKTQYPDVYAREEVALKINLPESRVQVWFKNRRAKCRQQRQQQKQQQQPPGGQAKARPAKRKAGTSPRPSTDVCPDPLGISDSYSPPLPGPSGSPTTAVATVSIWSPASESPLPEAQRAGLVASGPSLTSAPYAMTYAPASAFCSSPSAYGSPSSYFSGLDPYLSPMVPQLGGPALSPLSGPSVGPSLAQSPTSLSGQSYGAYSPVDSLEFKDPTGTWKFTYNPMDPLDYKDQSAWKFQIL
# Method in brief: as §1
# ETV1 = ETV1 (Homo sapiens, UniProt P50549 1-477); settings: protein: recombinant; tags: N-terminal GST; dsDNA, one strand shown
# ETV1, sequence (P50549 whole entry): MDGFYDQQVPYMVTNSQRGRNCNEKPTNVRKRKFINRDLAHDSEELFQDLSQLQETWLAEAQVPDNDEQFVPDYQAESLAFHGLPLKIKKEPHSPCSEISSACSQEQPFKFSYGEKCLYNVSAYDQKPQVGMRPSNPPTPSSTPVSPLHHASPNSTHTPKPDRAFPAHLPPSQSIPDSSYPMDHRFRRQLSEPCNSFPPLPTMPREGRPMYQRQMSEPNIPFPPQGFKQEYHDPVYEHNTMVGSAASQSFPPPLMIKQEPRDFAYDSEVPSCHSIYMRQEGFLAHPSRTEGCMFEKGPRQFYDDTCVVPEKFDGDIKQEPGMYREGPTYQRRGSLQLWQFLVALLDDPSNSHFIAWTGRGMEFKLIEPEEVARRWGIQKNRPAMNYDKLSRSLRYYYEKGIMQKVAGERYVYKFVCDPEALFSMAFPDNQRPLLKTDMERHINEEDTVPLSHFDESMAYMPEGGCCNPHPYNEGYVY
# Method in brief: as §1
# ERF = biological target: T6, ERF (Homo sapiens, UniProt P50548 1-548); settings: protein: recombinant; tags: N-terminal GST; dsDNA, one strand shown
# T6 sequence: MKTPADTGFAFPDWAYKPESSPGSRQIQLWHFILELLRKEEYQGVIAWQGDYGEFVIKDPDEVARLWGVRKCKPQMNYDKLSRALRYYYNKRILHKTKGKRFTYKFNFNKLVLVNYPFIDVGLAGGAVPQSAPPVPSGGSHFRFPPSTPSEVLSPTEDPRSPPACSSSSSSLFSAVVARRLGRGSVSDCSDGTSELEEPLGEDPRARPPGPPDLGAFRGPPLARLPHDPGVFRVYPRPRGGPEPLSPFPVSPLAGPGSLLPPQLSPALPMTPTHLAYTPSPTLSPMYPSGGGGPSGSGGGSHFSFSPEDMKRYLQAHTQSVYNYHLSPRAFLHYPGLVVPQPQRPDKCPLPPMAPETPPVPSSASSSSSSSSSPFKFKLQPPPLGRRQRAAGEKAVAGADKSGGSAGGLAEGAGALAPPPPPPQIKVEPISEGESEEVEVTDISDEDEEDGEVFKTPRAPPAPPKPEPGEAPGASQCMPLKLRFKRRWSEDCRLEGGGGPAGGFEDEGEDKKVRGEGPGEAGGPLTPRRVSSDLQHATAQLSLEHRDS
# Method in brief: as §1
# ETV3L = biological target: T7, ETV3L (Homo sapiens, UniProt Q6ZN32 1-361); settings: protein: recombinant; tags: N-terminal GST; dsDNA, one strand shown
# T7 sequence: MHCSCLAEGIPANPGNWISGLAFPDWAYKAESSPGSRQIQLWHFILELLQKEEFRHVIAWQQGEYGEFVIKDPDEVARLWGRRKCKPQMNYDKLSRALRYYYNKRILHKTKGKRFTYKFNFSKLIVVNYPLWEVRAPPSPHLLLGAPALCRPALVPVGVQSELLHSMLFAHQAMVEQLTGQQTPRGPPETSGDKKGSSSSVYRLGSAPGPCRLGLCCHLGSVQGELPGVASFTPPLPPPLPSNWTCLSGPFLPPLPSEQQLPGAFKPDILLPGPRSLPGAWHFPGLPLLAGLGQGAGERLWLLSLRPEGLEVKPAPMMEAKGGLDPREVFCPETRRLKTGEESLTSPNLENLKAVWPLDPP
# Method in brief: as §1
# ETS2 = biological target: T8, ETS2 (Homo sapiens, UniProt P15036 1-469); settings: protein: recombinant; tags: N-terminal GST; dsDNA, one strand shown
# T8 sequence: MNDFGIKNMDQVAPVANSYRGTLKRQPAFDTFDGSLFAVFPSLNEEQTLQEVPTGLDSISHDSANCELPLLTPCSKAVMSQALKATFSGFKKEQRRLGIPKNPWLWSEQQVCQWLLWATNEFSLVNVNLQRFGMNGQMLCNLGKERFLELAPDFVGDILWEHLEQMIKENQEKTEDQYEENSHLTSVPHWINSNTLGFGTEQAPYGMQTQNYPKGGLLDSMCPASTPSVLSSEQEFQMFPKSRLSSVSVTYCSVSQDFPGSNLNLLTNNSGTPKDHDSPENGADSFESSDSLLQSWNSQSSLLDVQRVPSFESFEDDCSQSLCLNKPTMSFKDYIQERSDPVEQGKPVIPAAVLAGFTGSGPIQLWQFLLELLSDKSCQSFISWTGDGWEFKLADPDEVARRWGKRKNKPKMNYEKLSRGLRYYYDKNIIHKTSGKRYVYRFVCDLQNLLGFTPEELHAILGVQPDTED
# Method in brief: as §1
# SPDEF = biological target: T9, SPDEF (Homo sapiens, UniProt O95238 1-335); settings: protein: recombinant; tags: N-terminal GST; dsDNA, one strand shown
# T9 sequence: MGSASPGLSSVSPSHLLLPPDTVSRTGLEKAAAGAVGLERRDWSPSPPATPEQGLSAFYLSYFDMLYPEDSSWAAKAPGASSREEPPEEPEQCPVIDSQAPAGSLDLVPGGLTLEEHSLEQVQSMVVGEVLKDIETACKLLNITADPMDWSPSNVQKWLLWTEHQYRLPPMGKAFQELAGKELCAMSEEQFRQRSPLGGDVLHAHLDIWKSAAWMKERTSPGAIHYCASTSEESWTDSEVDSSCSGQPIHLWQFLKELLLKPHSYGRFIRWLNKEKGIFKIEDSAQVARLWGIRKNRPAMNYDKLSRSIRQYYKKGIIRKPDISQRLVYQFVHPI
# Method in brief: as §1
# ETV7 = biological target: T10, ETV7 (Homo sapiens, UniProt Q9Y603 1-341); settings: protein: recombinant; tags: N-terminal GST; dsDNA, one strand shown
# T10 sequence: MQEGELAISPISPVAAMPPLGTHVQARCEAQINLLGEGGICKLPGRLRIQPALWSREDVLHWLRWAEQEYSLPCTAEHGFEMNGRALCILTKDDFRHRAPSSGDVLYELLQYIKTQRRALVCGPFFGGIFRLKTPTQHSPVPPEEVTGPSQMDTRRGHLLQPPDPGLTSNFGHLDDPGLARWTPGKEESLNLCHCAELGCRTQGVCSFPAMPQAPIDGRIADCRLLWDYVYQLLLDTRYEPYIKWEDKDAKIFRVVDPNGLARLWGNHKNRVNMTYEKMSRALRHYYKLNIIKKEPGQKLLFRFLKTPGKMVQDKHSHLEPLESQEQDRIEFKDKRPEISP
# Method in brief: as §1
# ELF5 = biological target: T11, ELF5 (Homo sapiens, UniProt Q9UKW6-2 1-255); settings: protein: recombinant; tags: N-terminal GST; dsDNA, one strand shown
# T11 sequence: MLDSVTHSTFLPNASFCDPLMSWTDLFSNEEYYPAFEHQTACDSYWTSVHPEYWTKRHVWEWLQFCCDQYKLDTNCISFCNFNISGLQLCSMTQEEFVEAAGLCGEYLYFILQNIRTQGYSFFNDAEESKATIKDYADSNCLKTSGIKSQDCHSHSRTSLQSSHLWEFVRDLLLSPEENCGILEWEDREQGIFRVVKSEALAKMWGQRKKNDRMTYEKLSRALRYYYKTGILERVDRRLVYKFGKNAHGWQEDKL
# Method in brief: as §1
# ETV3 = biological target: T12, ETV3 (Homo sapiens, UniProt P41162-2 1-143); settings: protein: recombinant; tags: N-terminal GST; dsDNA, one strand shown
# T12 sequence: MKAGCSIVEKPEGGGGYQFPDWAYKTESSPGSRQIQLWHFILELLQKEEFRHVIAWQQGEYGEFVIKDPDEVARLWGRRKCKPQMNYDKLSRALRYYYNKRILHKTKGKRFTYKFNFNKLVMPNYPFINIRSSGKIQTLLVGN
# Method in brief: as §1
# ETV6 = ETV6 (Homo sapiens, UniProt P41212 1-452); settings: protein: recombinant; tags: N-terminal GST; dsDNA, one strand shown
# ETV6, sequence (P41212 whole entry): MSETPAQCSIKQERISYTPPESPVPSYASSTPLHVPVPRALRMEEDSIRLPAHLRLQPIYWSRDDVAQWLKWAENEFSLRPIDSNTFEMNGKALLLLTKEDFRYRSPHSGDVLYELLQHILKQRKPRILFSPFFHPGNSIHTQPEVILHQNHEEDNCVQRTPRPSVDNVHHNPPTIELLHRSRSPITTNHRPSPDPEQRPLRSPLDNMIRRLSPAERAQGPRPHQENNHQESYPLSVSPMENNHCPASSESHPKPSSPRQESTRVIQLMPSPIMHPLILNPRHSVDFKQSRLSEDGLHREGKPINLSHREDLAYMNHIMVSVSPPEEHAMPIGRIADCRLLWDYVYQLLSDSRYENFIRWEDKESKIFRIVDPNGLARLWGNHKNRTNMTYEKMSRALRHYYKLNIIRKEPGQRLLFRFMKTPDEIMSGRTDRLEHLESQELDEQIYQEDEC
# Method in brief: as §1
sequence,measurement,setting,value
GATGGC,binding signal,FEV,"1.33 fold enrichment (6-mer frequency, TF over GST control)"
same,binding signal,ETV5,"1.26 fold enrichment (6-mer frequency, TF over GST control)"
same,binding signal,HSF1,"1.1 fold enrichment (6-mer frequency, TF over GST control)"
same,binding signal,SPIC,"1.45 fold enrichment (6-mer frequency, TF over GST control)"
same,binding signal,ELF4,"1.4 fold enrichment (6-mer frequency, TF over GST control)"
same,binding signal,ELK4,"1.3 fold enrichment (6-mer frequency, TF over GST control)"
same,binding signal,ETV2,"1.21 fold enrichment (6-mer frequency, TF over GST control)"
same,binding signal,ELF3,"1.47 fold enrichment (6-mer frequency, TF over GST control)"
same,binding signal,CRX,"1.11 fold enrichment (6-mer frequency, TF over GST control)"
same,binding signal,ETV1,"1.31 fold enrichment (6-mer frequency, TF over GST control)"
same,binding signal,ERF,"1.4 fold enrichment (6-mer frequency, TF over GST control)"
same,binding signal,ETV3L,"1.3 fold enrichment (6-mer frequency, TF over GST control)"
same,binding signal,ETS2,"1.27 fold enrichment (6-mer frequency, TF over GST control)"
same,binding signal,SPDEF,"1.29 fold enrichment (6-mer frequency, TF over GST control)"
same,binding signal,ETV7,"1.26 fold enrichment (6-mer frequency, TF over GST control)"
same,binding signal,ELF5,"1.3 fold enrichment (6-mer frequency, TF over GST control)"
same,binding signal,ETV3,"1.3 fold enrichment (6-mer frequency, TF over GST control)"
same,binding signal,ETV6,"1.31 fold enrichment (6-mer frequency, TF over GST control)"
